The nature of test [1]: qHTS assay to identify small molecule antagonists of the estrogen receptor alpha (ER-alpha) signaling pathway using the BG1 cell line in the presence of 0.1 nM 17-beta-estradiol - cell viability counter screen (AID 1259241). Also: nearly all actives have a fitted effect of over 40% in size. Also: potency is read from the fitted curve at half-maximal effect. Put shortly: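 VM7Luc4E2 cells (endogenous full-length ER-alpha, 4xERE-luciferase), cultured 5 days in charcoal-stripped serum, exposed to compounds with 0.1 nM 17beta-estradiol (final) for 22 hr at 37C. Viability read in same wells as live-cell protease fluorescence after 30 min.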
For orientation: qHTS replaces the single test concentration by a dilution series.

Test [2] is described as follows: qHTS assay to identify small molecule antagonists of the androgen receptor (AR) signaling pathway using the MDA cell line in the presence of 0.5 nM R1881 - cell viability counter screen (AID 1259242). Also: nearly all actives have a fitted effect of over 45% in size. Also: potency is read from the fitted curve at half-maximal effect. Put shortly:
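Viability of MDA-kb2 cells was multiplexed with the luciferase AR readout; after 16 hr with compounds and R1881 at 0.5 nM final, CellTiter-Fluor fluorescence was recorded.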

The target in test [3] is Estrogen receptor (Homo sapiens) (UniProt P03372). Description: qHTS assay to identify small molecule antagonists of the estrogen receptor alpha (ER-alpha) signaling pathway using the BG1 cell line in the presence of 0.1 nM 17-beta-estradiol (AID 1259244). Also: nearly all actives have a fitted effect of over 50% in size. Also: potency is read from the fitted curve at half-maximal effect. The essentials:
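Estradiol at 0.1 nM (final) stimulates the endogenous ER-alpha of VM7Luc4E2 cells carrying an ERE-driven luciferase; compounds are co-incubated 22 h at 37C and luciferase output quantified by luminescence.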

Test [4] is described as follows: qHTS assay to identify small molecule HDAC inhibitors (AID 1259364).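 Also: wild-type HCT-116 cells with endogenous class I/II HDAC activity; top concentration of the series differs between compounds; nearly all actives have a fitted effect of over 45% in size.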 Put shortly:
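Read-out: luminescence of HDAC-Glo I/II reagent, 30 min RT, reflecting class I/II deacetylase activity in whole HCT-116 cells pre-exposed 2 h to DMSO-dissolved compounds.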

Test [5] is described as follows: qHTS assay to identify small molecule HDAC inhibitors - cell viability counter screen (AID 1259365). Also: series mostly up to about 92 µM; nearly all actives have a fitted effect of over 50% in size. Put shortly: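 Wild-type HCT-116 cells, 1,500/well, cultured overnight, then compound-treated 2 h at 37 C. Viability measured as ATP luminescence with CellTiter-Glo after 30 min at room temperature.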
The nature of test [6]: qHTS assay to identify small molecule agonists of the sonic hedgehog signaling (Shh) pathway - cell viability counter screen (AID 1259366). Also: nearly all actives have a fitted effect of over 50% in size. The essentials: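 NIH/3T3-derived Gli1-Luc reporter cells, 2,000 per well, received compound after 4 h and were treated about 23 h at 37C. Viability measured in the same wells by CellTiter-Fluor fluorescence after 1 h.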
A short description of test [7]: qHTS assay to identify small molecule antagonists of the sonic hedgehog signaling (Shh) pathway - cell viability counter screen (AID 1259367). Also: nearly all actives have a fitted effect of over 55% in size. The essentials:
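After a 4 hr settling period, 3T3 Gli1-Luc cells were treated with DMSO-dissolved chemicals and conditioned medium, kept 24 hr at 37C in 5% CO2, and assayed for viability by CellTiter-Fluor fluorescence following 1 hr reagent incubation.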

Test [8] is described as follows: qHTS assay to identify small molecule agonists of the sonic hedgehog signaling (Shh) pathway (AID 1259368; calls by dose curve;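 also: NIH/3T3-derived 3T3Gli1-Luc cells carrying a stable Gli1-driven firefly luciferase reporter; series mostly up to about 92 µM; nearly all actives have a fitted effect of over 15% in size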). Put shortly: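 A Gli1 transcriptional response element controlled firefly luciferase in 3T3Gli1-Luc cells. Compounds and a positive control were added 4 hr after plating, and cells were incubated a further 24 hr at 37 C before luminescence detection.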
A short description of test [9]: qHTS assay to identify small molecule agonists of the androgen receptor (AR) signaling pathway in the presence of an antagonist - cell viability counter screen (AID 1259379). Also: nearly all actives have a fitted effect of over 25% in size. Also: potency is read from the fitted curve at half-maximal effect. The essentials: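 Seed MDA-kb2 at 3,000 cells/well; incubate 5 hr, 37C, 0% CO2. Add nilutamide to 3.0uM final, then pin compounds at 15 concentrations. Incubate 16 hr. Add CellTiter-Fluor at 15 hr, read fluorescence after 1 hr.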

The nature of test [10]: qHTS assay to identify small molecule agonists of the estrogen receptor beta (ER-beta) signaling pathway - cell viability counter screen (AID 1259380). Also: nearly all actives have a fitted effect of over 30% in size. Also: potency is read from the fitted curve at half-maximal effect. The essentials: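 CellTiter-Glo read, 30 min RT, same wells as bla assay; cells ER-beta-UAS-bla HEK293T; 16 hr compound, 37C; medium 2% charcoal-stripped FBS.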
Test [11] is described as follows: qHTS assay to identify small molecule antagonists of the estrogen receptor beta (ER-beta) signaling pathway - cell viability counter screen (AID 1259382). Also: series mostly up to about 92 µM; nearly all actives have a fitted effect of over 55% in size. The essentials:
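In this multiplexed counter screen, cells were seeded at 2,000 per well in medium with 2% charcoal-stripped FBS and incubated 6 hr before compound and 1nM final E2 were added. Sixteen hours later, ATP-based luminescence reported viability.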

Test [12] can be described thus: qHTS assay to identify small molecule agonists or antagonists of the thyroid stimulating hormone receptor (TSHR) signaling pathway - wild type cell line counter screen (AID 1259384; calls by dose curve). Put shortly:
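Wild-type HEK293 cells were plated 18 h at 37 C/5% CO2, pin-dosed with compound plus Ro20-1724 medium, held 30 min at room temperature, then given cAMP-d2 and anti-cAMP-cryptate; fluorescence was read after 1 h. Fifteen concentrations, triplicate.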

A short description of test [13]: qHTS assay to identify small molecule phospholipidosis (PLD) inducers (AID 1259344; active = well fitted curve in the direction sought with a large enough effect; an effect the other way counts as inactive or inconclusive). Put shortly: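 HepG2 cells grown on collagen I take up LipidTOX Red while exposed to compound for 24 h; after fixation they are imaged at 20x and pit metrics are extracted.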
The nature of test [14]: qHTS assay to identify small molecule antagonists of the sonic hedgehog signaling (Shh) pathway (AID 1259369; calls by dose curve; also: nearly all actives have a fitted effect of over 45% in size; also: potency is read from the fitted curve at half-maximal effect). Put shortly:
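For antagonist detection, the reporter line received test compounds together with conditioned medium, incubated 24hr at 37 C, 5% CO2, then luminescence was recorded following 30min room-temperature luciferase reagent incubation.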

In test [15] the target is Androgen receptor (Homo sapiens) (UniProt P10275). Nature of the test: qHTS assay to identify small molecule agonists of the androgen receptor (AR) signaling pathway in the presence of an antagonist (AID 1259381; calls by dose curve; also: nearly all actives have a fitted effect of over 15% in size). The essentials: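 Test compounds at 15 concentrations were incubated for 16hr with MDA-kb2 reporter cells in presence of 3.0uM nilutamide (final). Signal: ONE-Glo luciferase luminescence.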
Sequence of Androgen receptor (Homo sapiens) (P10275 whole entry, looked up): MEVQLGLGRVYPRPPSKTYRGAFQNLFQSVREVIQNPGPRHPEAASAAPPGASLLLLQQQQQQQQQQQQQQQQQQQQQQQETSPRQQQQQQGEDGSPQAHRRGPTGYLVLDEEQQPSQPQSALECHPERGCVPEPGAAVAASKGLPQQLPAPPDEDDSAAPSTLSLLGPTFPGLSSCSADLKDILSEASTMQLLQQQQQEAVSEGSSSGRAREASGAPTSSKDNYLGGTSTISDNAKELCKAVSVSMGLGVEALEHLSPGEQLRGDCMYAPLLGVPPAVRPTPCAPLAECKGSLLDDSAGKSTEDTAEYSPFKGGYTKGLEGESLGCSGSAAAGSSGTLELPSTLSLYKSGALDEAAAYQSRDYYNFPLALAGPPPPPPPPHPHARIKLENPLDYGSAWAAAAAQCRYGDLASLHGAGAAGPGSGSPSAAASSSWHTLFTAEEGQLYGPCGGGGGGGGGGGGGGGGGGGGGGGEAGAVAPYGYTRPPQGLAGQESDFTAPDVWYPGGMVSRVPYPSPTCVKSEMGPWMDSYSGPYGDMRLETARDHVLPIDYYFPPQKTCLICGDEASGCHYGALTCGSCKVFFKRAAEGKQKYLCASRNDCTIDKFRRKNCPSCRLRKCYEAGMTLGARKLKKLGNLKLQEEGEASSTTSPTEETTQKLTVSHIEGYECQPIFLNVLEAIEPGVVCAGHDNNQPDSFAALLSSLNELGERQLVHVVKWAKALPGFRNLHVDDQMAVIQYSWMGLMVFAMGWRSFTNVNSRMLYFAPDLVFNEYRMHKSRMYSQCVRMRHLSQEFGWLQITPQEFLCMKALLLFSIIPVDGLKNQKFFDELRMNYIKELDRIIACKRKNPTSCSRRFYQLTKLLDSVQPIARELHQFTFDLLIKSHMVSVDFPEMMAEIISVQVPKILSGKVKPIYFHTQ

Test [16] concerns the target Estrogen receptor beta (Homo sapiens) (UniProt Q92731). Nature of the test: qHTS assay to identify small molecule agonists of the estrogen receptor beta (ER-beta) signaling pathway (AID 1259377; active = well fitted activation curve with a large enough effect in the signal ratio in the repeat runs, not every such curve was filed as active; the % refers to the signal ratio). The essentials:
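ER-beta-UAS-bla HEK293T cells in medium with 2% charcoal-stripped FBS were exposed to compounds for 16 h at 37C. Beta-lactamase reporter activity was read as fluorescence after 2 h with LiveBLAzer B/G FRET substrate at room temperature.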

Test [17] shares this target. Nature of the test: qHTS assay to identify small molecule antagonists of the estrogen receptor beta (ER-beta) signaling pathway (AID 1259378; active = well fitted inhibition curve with a large enough effect in the signal ratio in the repeat runs, not every such curve was filed as active; the % refers to the signal ratio; also: potency is read from the fitted curve at half-maximal effect). Put shortly: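 ER-beta-UAS-bla HEK293T (GripTite) cells in 2% charcoal-stripped FBS medium were preincubated 6 hr at 37C, dosed with compound, then stimulated with 1 nM E2 (final) for 16 hr; beta-lactamase reporter read by B/G FRET fluorescence after 2 hr substrate loading.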

For test [18], the target named is Estrogen receptor (Homo sapiens) (UniProt P03372). Nature of the test: qHTS assay to identify small molecule agonists of the estrogen receptor alpha (ER-alpha) signaling pathway in the presence of an antagonist (AID 1259383; calls by dose curve; also: nearly all actives have a fitted effect of over 15% in size; also: potency is read from the fitted curve at half-maximal effect; as to activation: top concentration of the series differs between compounds). The essentials: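 Stably transfected VM7Luc4E2 reporter cells, kept 5 days in charcoal-stripped serum, received ICI-182,780 at 10.0nM final before compound addition. Following 22hr incubation at 37C and 5% CO2, luciferase signal was read by luminescence.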
Sequence of Estrogen receptor (Homo sapiens) (P03372 whole entry, looked up): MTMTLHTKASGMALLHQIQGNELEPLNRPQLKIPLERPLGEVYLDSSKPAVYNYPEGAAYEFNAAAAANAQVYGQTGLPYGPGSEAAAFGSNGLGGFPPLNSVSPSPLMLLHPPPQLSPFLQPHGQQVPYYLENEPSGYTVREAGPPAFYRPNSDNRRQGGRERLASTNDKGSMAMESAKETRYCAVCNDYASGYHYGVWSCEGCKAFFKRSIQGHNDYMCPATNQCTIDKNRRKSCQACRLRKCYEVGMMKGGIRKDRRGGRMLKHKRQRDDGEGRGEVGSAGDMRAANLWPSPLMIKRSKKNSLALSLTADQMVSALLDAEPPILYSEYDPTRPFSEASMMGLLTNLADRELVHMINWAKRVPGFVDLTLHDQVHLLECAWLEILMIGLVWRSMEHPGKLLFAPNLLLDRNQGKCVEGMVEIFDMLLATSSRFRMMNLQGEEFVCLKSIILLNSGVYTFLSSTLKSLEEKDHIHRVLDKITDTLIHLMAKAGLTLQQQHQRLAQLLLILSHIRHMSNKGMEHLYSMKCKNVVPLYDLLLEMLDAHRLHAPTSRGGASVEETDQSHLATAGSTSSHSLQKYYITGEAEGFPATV

Test [19] deals with Thyrotropin receptor (Homo sapiens) (UniProt P16473). Nature of the test: qHTS assay to identify small molecule antagonists of the thyroid stimulating hormone receptor (TSHR) signaling pathway (AID 1259385; calls by dose curve; also: nearly all actives have a fitted effect of over 20% in size; also: potency is read from the fitted curve at half-maximal effect). The essentials:
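TSHR-HEK293 cells were plated and held 18 h at 37C/5% CO2, then given compound plus Ro20-1724 and stimulated with TSH at 1.5 ng/mL final. After 30 min at room temperature, cAMP was detected with cAMP-d2/anti-cAMP-cryptate (1 h) by fluorescence.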

Records with an inconclusive call do not appear. Activity calls are given as the source filed them. Unless noted, calls follow the shape of the dose curve; as a rule, active = well fitted curve in the direction sought with a large enough effect in the repeat runs; inconclusive = weak or mixed curves; inactive = no such curve, though single readings can be large; an effect the other way counts as inactive or inconclusive.

Sequence of Estrogen receptor beta (Homo sapiens) (Q92731 whole entry, looked up): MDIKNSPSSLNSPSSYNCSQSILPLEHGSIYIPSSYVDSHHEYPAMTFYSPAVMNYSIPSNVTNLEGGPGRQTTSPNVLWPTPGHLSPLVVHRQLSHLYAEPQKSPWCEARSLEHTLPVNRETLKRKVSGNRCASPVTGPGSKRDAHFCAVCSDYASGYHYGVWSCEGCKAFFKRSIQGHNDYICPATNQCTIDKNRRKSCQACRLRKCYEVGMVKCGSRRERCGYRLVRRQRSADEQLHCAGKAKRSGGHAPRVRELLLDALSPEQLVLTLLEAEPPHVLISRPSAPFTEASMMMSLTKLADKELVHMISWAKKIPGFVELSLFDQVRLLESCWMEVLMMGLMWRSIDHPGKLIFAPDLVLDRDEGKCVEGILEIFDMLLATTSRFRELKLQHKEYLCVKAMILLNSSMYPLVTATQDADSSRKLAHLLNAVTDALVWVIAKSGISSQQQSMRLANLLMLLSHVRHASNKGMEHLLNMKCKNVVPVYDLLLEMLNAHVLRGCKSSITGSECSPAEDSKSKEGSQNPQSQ
Sequence of Thyrotropin receptor (Homo sapiens) (P16473 whole entry, looked up): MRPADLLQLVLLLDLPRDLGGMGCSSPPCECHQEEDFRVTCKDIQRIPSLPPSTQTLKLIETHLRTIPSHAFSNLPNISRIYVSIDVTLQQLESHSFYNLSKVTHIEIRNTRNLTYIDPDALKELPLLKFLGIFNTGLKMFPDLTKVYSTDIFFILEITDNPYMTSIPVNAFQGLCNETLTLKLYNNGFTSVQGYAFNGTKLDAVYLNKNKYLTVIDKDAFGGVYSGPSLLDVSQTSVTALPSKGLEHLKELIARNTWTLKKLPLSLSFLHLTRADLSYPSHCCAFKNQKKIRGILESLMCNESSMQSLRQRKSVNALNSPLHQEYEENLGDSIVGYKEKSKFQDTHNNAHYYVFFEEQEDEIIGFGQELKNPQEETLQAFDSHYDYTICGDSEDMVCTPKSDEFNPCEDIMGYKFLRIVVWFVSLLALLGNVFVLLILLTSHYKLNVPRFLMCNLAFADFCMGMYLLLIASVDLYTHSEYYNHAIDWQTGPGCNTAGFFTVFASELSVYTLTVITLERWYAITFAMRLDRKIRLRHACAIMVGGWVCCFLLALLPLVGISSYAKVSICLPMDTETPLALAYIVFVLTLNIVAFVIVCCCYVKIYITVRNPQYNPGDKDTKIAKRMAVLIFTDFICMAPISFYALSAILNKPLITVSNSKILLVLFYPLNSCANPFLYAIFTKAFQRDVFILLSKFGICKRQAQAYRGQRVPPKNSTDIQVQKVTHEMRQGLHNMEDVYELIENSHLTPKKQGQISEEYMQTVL

As for `Fc1ccc(Oc2ccnc3cc(Cl)cc(Cl)c23)cc1`, the Potency entry in test [1], in [2], in [3], in test [4], in test [5] and in [6] was “inactive” each time. Besides, the Potency result in [7], in test [8], in [9], in test [10] and in test [11] was “inactive” in each case. In test [12], the outcome was inactive.

In the case of `O=c1oc2ccccc2c(O)c1Cc1c(O)c2ccccc2oc1=O`, the Potency result in test [1], in test [2], in test [13], in [4], in test [5] and in test [6] was “inactive” each time. The Potency entry in test [7], in [8], in test [14], in test [9] and in test [15] was “inactive” each time. For the same compound, in test [10], the Potency was 5.31 µM (active).

Turning to `CN(C)[C@@H]1C(=O)C(C(N)=O)=C(O)[C@@]2(O)C(=O)C3=C(O)c4c(O)ccc(Cl)c4[C@@](C)(O)[C@H]3C[C@@H]12`, the Potency entry in test [1], in test [2], in test [13], in [4], in [5] and in test [6] was “inactive” each time. For the same compound, the Potency entry in [7], in [8], in test [9] and in test [11] was “inactive” each time. Also, in test [14], the Potency was 55.6 µM (active). For the same compound, in test [12], the outcome was inactive.

`CCc1nn(C)c(C(=O)NCc2ccc(C(C)(C)C)cc2)c1Cl`: the Potency in test [1] was 0.77 µM (active); in [2] it was 0.433 µM (active); in test [3] it was 0.0863 µM (active); in [14] it was 0.0386 µM (active); in test [17], 24.3 µM (active); in test [9], 0.306 µM (active). For the same compound, the values for the Potency in [10] and in test [19] were 54.5 µM (active) and 61.1 µM (active), respectively. Further, the Potency entry in [4], in [8], in test [16] and in [18] was “inactive” throughout. In addition, the outcome in [12] was inactive.

On to `Nc1ccccc1C(=O)OC/C=C/c1ccccc1`, for which the Potency result in test [1], in test [2], in [3], in test [5], in [6] and in test [7] was “inactive” in each case. Besides, the Potency result in test [16], in test [9], in [11] and in [19] was “inactive” in each case. Further, the Potency in test [17] is 48.7 µM (active); in test [10] it was 21.7 µM (active); in test [18] it was 12.2 µM (active). The outcome in test [12] was inactive.

Take `CN(C)C1CSSSC1`: the Potency entry in test [1], in test [2], in [3], in test [4], in [5] and in test [6] was “inactive” in each case. For the same compound, the Potency entry in [7], in test [8], in [9], in test [10], in test [11] and in [18] was “inactive” each time. For the same compound, in test [19], the Potency result is “inactive”. Moreover, in [12], the compound was classed as inactive.

With `Oc1ccc(I)cc1`, the Potency entry in [1], in test [2], in test [3], in test [4], in test [5] and in [6] was “inactive” throughout. For the same compound, the Potency entry in [7], in test [8], in test [9], in [10], in [11] and in [18] was “inactive” in each case. For the same compound, in [19], the Potency result is “inactive”. Moreover, the outcome in [12] was inactive.

As for `Nc1ccc(Cl)cc1C(=O)c1ccccc1`, the Potency result in [1], in test [2], in test [3], in test [4], in [5] and in [6] was “inactive” throughout. In addition, the Potency result in test [8], in [16], in test [18] and in [19] was “inactive” each time. In addition, the Potency in [17] was 30.6 µM (active). Besides, the compound was called inactive in test [12].

These data come from PubChem BioAssay (Tox21).
